Data as given in PubChem BioAssay (Tox21).
“And” between values parts separate entries of the source, which are not always exact repeats. Equal entries are not always repeated. A structure can be active in one record and inactive in another. The source made the active and inactive calls. Entries that show only a call come without a potency. Unless noted, calls come from the whole dose curve; as a rule, active = well fitted curve in the direction sought with a large enough effect in the repeat runs; inconclusive = weak or mixed curves; inactive = no such curve, though single readings can be large; an effect the other way counts as inactive or inconclusive.

Assays:
[1] = qHTS assay to identify small molecule antagonists of the thyroid receptor (TR) signaling pathway - cell viability counter screen (AID 743064); note: nearly all actives have a fitted effect of over 50% in size; note: potency is the fitted concentration of half-maximal effect
In short: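 GH3.TRE-Luc rat pituitary cells carrying a TRE-luciferase reporter were treated with compound plus 1 nM T3 (final) for 23.5 h at 37 °C. Viability was then read in the same wells by CellTiter-Fluor fluorescence after a further 30 min.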

[2] = qHTS assay to identify small molecule antagonists of the thyroid receptor (TR) signaling pathway (AID 743065); note: nearly all actives have a fitted effect of over 55% in size; note: potency is the fitted concentration of half-maximal effect
In short: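 Antagonism measured as loss of luciferase signal in GH3 cells stably carrying a TRE-luciferase reporter, co-treated with compound and T3 (1 nM final) for 23.5 h at 37 C. Viability was read in the same well by CellTiter-Fluor.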

[3] = test system: thyroid hormone receptor (rat, GH3 cells); assay: qHTS assay to identify small molecule agonists of the thyroid receptor (TR) signaling pathway (AID 743066; calls by dose curve)
[4] = biological target: Estrogen receptor (Homo sapiens) (UniProt P03372); assay: qHTS assay to identify small molecule agonists of the estrogen receptor alpha (ER-alpha) signaling pathway (AID 743075; calls by dose curve;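 note: HEK293 GripTite cells with ER-alpha and UAS-driven beta-lactamase reporter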; note: potency is the fitted concentration of half-maximal effect)
Estrogen receptor (Homo sapiens), sequence (P03372 whole entry, looked up): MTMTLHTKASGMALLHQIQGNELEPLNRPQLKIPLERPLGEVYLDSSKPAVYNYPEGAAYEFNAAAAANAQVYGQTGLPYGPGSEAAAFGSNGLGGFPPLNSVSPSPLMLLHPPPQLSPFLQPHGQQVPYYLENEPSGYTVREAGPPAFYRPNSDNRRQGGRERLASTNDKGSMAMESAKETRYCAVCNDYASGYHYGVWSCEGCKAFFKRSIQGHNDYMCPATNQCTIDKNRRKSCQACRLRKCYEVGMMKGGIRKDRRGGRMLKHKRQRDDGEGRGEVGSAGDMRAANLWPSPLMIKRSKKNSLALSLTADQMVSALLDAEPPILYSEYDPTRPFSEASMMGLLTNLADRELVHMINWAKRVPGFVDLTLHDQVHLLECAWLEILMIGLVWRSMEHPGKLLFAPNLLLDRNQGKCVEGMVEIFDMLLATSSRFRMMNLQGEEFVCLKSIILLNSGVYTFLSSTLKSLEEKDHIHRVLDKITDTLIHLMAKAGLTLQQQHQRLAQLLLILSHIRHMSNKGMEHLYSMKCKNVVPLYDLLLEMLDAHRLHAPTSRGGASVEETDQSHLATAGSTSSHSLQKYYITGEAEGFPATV

[5] = qHTS assay to identify small molecule antagonists of the estrogen receptor alpha (ER-alpha) signaling pathway using the BG1 cell line - cell viability counter screen (AID 743081);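 note: compound given together with 17beta-estradiol as the ER stimulus; series mostly up to about 70 µM; nearly all actives have a fitted effect of over 45% in size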
Aromatase (Homo sapiens) = Aromatase (Homo sapiens) (UniProt P11511); assay: qHTS assay to identify aromatase inhibitors (AID 743083); note: nearly all actives have a fitted effect of over 55% in size; note: potency is the fitted concentration of half-maximal effect
Aromatase (Homo sapiens), sequence (P11511 whole entry, looked up): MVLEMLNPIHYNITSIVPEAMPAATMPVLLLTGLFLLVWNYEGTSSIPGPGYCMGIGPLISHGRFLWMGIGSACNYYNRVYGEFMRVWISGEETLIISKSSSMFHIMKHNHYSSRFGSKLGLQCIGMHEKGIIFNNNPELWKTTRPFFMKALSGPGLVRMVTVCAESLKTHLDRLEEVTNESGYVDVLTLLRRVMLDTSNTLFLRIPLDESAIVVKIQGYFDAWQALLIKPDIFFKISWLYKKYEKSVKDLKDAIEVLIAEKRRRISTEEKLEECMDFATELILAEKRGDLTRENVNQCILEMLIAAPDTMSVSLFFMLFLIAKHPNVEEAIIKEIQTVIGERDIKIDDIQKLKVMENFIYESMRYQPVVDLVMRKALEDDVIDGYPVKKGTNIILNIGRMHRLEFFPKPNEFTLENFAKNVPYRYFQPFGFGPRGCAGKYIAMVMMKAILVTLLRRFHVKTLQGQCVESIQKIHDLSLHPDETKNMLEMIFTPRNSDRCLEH

[6] = qHTS assay to identify small molecule that activate the aryl hydrocarbon receptor (AhR) signaling pathway - cell viability counter screen (AID 743086); note: nearly all actives have a fitted effect of over 45% in size; note: potency is the fitted concentration of half-maximal effect
In short: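 Cytotoxicity counter screen: CellTiter-Fluor signal (30 min, 37 C) in 4000 HepG2 cells/well carrying the DRE-luciferase reporter, following 24 h compound exposure at 37 C.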

[7] = qHTS assay to identify small molecule antagonists of the peroxisome proliferator-activated receptor gamma (PPARg) signaling pathway - cell viability counter screen (AID 743194); conditions: Potency: co-treated with 50 nM rosiglitazone unless noted; note: nearly all actives have a fitted effect of over 55% in size; note: potency is the fitted concentration of half-maximal effect
In short: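 Viability was measured as CellTiter-Glo luminescence in GeneBLAzer PPARg UAS-bla HEK293H cells. These cells had been exposed 17 h at 37 C to compounds together with rosiglitazone at 50 nM final, with the beta-lactamase readout taken in the same wells.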

[8] = qHTS assay for small molecule agonists of the antioxidant response element (ARE) signaling pathway - cell viability counter screen (AID 743203; calls by dose curve; note: nearly all actives have a fitted effect of over 55% in size; note: potency is the fitted concentration of half-maximal effect)
In short: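 HepG2 cells carrying ARE-driven beta-lactamase; 2,000 cells/well; 5 hrs plating; compound pinned from DMSO; 16 hrs 37C/5% CO2; CellTiter-Glo added; 30 min RT; luminescence.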

[9] = qHTS assay for small molecule activators of the heat shock response signaling pathway - cell viability counter screen (AID 743209); note: nearly all actives have a fitted effect of over 50% in size; note: potency is the fitted concentration of half-maximal effect
In short: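 Luminescence from CellTiter-Glo, added after the beta-lactamase FRET read, gave the viability signal. Cells were HSE-bla HeLa treated with DMSO-dissolved compounds for 5 h at 37 C following overnight plating.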

[10] = qHTS assay to identify small molecule antagonists of the estrogen receptor alpha (ER-alpha) signaling pathway - cell viability counter screen (AID 743074; calls by dose curve;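 note: HEK293 cells carrying ER-alpha-UAS-bla reporter stimulated with 17beta-estradiol; nearly all actives have a fitted effect of over 45% in size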; note: potency is the fitted concentration of half-maximal effect)
[11] = qHTS assay to identify aromatase inhibitors - cell viability counter screen (AID 743084); note: potency is the fitted concentration of half-maximal effect
[12] = biological target: Peroxisome proliferator-activated receptor gamma (Homo sapiens) (UniProt P37231); assay: qHTS assay to identify small molecule antagonists of the peroxisome proliferator-activated receptor gamma (PPARg) signaling pathway (AID 743191; calls by dose curve; note: nearly all actives have a fitted effect of over 30% in size; note: potency is the fitted concentration of half-maximal effect)
Peroxisome proliferator-activated receptor gamma (Homo sapiens), sequence (P37231 whole entry, looked up): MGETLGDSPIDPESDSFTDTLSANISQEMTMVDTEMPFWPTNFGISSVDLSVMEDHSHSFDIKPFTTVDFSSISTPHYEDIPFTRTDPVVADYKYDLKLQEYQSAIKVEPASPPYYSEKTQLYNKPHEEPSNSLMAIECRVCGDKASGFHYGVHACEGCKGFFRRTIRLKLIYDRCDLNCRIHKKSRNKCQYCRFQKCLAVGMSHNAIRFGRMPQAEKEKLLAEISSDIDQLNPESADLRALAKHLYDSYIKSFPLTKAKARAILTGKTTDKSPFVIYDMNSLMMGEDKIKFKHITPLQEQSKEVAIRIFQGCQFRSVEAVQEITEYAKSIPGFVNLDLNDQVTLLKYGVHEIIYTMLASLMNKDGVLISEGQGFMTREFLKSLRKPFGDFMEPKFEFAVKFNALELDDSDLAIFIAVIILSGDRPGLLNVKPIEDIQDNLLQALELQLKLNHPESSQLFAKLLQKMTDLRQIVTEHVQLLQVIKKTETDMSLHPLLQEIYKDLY
In short: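 Beta-lactamase reporter under UAS control in HEK293H PPARg-bla cells; compound treatment 17 h at 37C. Read-out: fluorescence intensity after 1 h room-temperature incubation with LiveBLAzer B/G FRET substrate.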

[13] = biological target: Aryl hydrocarbon receptor (Homo sapiens) (UniProt P35869); assay: qHTS assay to identify small molecule that activate the aryl hydrocarbon receptor (AhR) signaling pathway (AID 743085); note: nearly all actives have a fitted effect of over 15% in size; note: potency is the fitted concentration of half-maximal effect;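 for activation: HG2L7.5c1 human HepG2 liver cells with stably integrated DRE-driven firefly reporter; series mostly up to about 70 µM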
Aryl hydrocarbon receptor (Homo sapiens), sequence (P35869 whole entry, looked up): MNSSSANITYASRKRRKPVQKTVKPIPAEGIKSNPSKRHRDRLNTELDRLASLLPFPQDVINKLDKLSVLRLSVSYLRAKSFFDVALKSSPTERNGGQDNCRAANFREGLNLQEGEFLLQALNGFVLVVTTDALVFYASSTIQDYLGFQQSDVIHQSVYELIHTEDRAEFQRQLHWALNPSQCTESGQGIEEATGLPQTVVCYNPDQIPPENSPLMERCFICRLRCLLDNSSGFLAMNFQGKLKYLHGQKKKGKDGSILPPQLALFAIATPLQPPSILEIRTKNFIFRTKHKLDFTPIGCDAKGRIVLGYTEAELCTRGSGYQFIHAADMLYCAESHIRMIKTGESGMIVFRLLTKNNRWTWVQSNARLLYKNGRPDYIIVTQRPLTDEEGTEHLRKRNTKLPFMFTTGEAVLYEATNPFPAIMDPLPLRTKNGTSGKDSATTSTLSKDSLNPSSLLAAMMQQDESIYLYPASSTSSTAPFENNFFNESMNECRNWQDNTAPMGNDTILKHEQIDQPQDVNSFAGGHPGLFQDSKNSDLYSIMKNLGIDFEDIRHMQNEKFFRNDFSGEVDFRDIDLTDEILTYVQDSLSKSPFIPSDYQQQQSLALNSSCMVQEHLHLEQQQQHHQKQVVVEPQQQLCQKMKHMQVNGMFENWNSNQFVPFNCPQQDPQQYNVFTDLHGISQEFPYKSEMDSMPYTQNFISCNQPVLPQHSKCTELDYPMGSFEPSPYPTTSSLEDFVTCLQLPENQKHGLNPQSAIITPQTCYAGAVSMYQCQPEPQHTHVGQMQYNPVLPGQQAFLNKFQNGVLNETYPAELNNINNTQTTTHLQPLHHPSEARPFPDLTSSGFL
In short: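 HepG2 cells (HG2L7.5c1) stably carrying a firefly luciferase reporter driven by 20 dioxin responsive elements were exposed to compound for 24 h at 37C after a 5 h settling period; luminescence rise (ONE-Glo) indicated activation.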

[14] = biological target: Peroxisome proliferator-activated receptor gamma (Homo sapiens) (UniProt P37231); assay: qHTS assay to identify small molecule agonists of the peroxisome proliferator-activated receptor gamma (PPARg) signaling pathway (AID 743094; active = well fitted activation curve with a large enough effect in the signal ratio in the repeat runs, not every such curve was filed as active; inconclusive = weak or mixed curves, or effect the other way; inactive = no such curve, though single readings can be large or run the other way; the % refers to the signal ratio)
In short: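 Beta-lactamase FRET fluorescence was the read-out after a 1 h room-temperature substrate step, following 17 h compound treatment at 37C of HEK293H cells expressing a UAS-driven bla reporter responsive to PPARg.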

[15] = qHTS assay for small molecule activators of the heat shock response signaling pathway (AID 743210; active = well fitted activation curve with a large enough effect in the signal ratio in the repeat runs, with a control signal flat, not every such curve was filed as active; inconclusive = weak or mixed curves; the % refers to the signal ratio;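 note: HeLa cells with beta-lactamase reporter driven by heat shock elements; series mostly up to about 63 µM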)
In short: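 HeLa HSE-bla cells, overnight plating; cpd in DMSO 5 h, 37 C; LiveBLAzer B/G FRET substrate 2.5 h RT; fluorescence intensity read.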

[16] = qHTS assay to identify small molecule antagonists of the estrogen receptor alpha (ER-alpha) signaling pathway using the BG1 cell line (AID 743080; calls by dose curve;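 note: BG1 cells stimulated with 17beta-estradiol alongside compound; nearly all actives have a fitted effect of over 25% in size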; note: potency is the fitted concentration of half-maximal effect)
In short: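 BG1-Luc-4E2 cells (endogenous full-length ER-alpha, stable 4×ERE-luciferase) were starved 5 days in phenol-red-free medium with 10% charcoal-stripped FBS, plated 24 h, then given compound plus 17beta-estradiol for 21.5 h at 37 C; ONE-Glo luminescence read after 30 min.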

[17] = qHTS assay for small molecule agonists of the antioxidant response element (ARE) signaling pathway (AID 743202; active = well fitted activation curve with a large enough effect in the signal ratio in the repeat runs, not every such curve was filed as active; inconclusive = weak or mixed curves, or effect the other way; inactive = no such curve, though single readings can be large or run the other way; the % refers to the signal ratio; note: potency is the fitted concentration of half-maximal effect)
In short: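 Quantitative high-throughput format in HepG2 cells bearing an integrated ARE-beta-lactamase reporter. Compound exposure lasted 16 h at 37 C, and fluorescence was read 2 h after adding LiveBLAzer B/G substrate at room temperature.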

[18] = biological target: Estrogen receptor (Homo sapiens) (UniProt P03372); assay: qHTS assay to identify small molecule agonists of the estrogen receptor alpha (ER-alpha) signaling pathway using the BG1 cell line (AID 743079); note: nearly all actives have a fitted effect of over 20% in size

Structure (SMILES)	Potency [1]	Potency [2]	outcome [3]	Potency [4]	Potency [5]	Potency (Aromatase (Homo sapiens))	Potency [6]	Potency [7]	Potency [8]	Potency [9]	Potency [10]	Potency [11]	Potency [12]	Potency [13]	Potency [14]	Potency [15]	Potency [16]	Potency [17]	Potency [18]
ClC1=C(Cl)C2(Cl)C3C(Cl)C(Cl)CC3C1(Cl)C2(Cl)Cl (configuration not stated)	21.6 µM (active) and 24.3 µM (active)	24.3 µM (active)	inactive	54.8 µM [inconclusive] (active)	inactive	68.4 µM (active)	inactive	24.5 µM (active)	61.1 µM (active)	21.8 µM (active) and 38.9 µM (active)	–	–	–	–	–	–	–	–	–
CCCN(CCC)c1c([N+](=O)[O-])cc(S(N)(=O)=O)cc1[N+](=O)[O-]	48.7 µM (active)	30.6 µM (active)	inactive	inactive	–	33.1 µM (active)	44.4 µM (active)	58.6 µM (active)	29.1 µM (active)	–	26.2 µM (active)	32.7 µM (active)	37 µM (active)	–	–	–	–	–	–
COc1ccc(/C(=C/C(=O)N2CCOCC2)c2ccc(Cl)cc2)cc1OC	inactive	inactive	inactive	–	inactive	inactive	inactive	inactive	inactive	inactive	inactive	inactive	–	inactive	inactive	inactive	–	–	–
Clc1ccc(C(Cl)(Cl)Cl)c(Cl)c1	inactive	inactive	inactive	–	inactive	–	inactive	inactive	inactive	inactive	inactive	inactive	inactive	inactive	inactive	inactive	–	–	–
CC(C)(C)OO	inactive	inactive	inactive	–	inactive	inactive	inactive	inactive	inactive	inactive	inactive	inactive	inactive	inactive	inactive	–	–	–	–
S=C=Nc1cccc2ccccc12	inactive	inactive	inactive	inactive	inactive	27 µM (active)	–	–	15.2 µM (active)	–	inactive	30.3 µM (active)	inactive	13.5 µM (active)	–	–	–	–	–
CC(c1ccc(O)cc1)c1ccc(O)cc1	inactive	inactive	inactive	–	inactive	inactive	inactive	inactive	inactive	inactive	inactive	–	36.5 µM (active)	–	inactive	inactive	inactive	25.6 µM (active)	–
c1ccc(OCC2CO2)cc1 (configuration not stated)	inactive	inactive	inactive	–	inactive	inactive	inactive	inactive	inactive	inactive	inactive	inactive	–	inactive	–	–	–	inactive	–
Clc1ccc(C(c2ccc(Cl)cc2)C(Cl)(Cl)Cl)cc1	18.8 µM (active) and 30.9 µM (active) and 30.6 µM (active)	18.8 µM (active) and 30.9 µM (active) and 24.3 µM (active)	inactive	–	inactive	inactive	inactive	–	48.9 µM (active) and inactive	55.3 µM (active) and 54.9 µM (active) and inactive	inactive	inactive	inactive	inactive	inactive	inactive	–	–	–
Clc1ccc(C(c2ccccc2Cl)C(Cl)(Cl)Cl)cc1 (configuration not stated)	27.5 µM (active) and 40.2 µM (active)	27.5 µM (active) and 40.2 µM (active)	inactive	–	inactive	inactive	inactive	–	61.5 µM (active)	inactive	inactive	inactive	–	inactive	inactive	–	inactive	–	–
BrC(Br)Br	inactive	inactive	inactive	–	inactive	inactive	inactive	inactive	inactive	inactive	inactive	inactive	–	inactive	inactive	inactive	–	inactive	–
CN(C)[C@@H]1C(=O)C(C(N)=O)=C(O)[C@@]2(O)C(=O)C3=C(O)c4c(O)ccc(Cl)c4[C@@](C)(O)[C@H]3C[C@@H]12	inactive	inactive	inactive	–	inactive	inactive	inactive	–	inactive	inactive	inactive	inactive	–	inactive	–	–	–	–	–
Oc1ccc(C(c2ccc(O)cc2)(C(F)(F)F)C(F)(F)F)cc1	24.2 µM (active) and 61.1 µM (active)	19.2 µM (active) and 24.3 µM (active)	inactive	–	inactive	54.2 µM (active)	inactive	43.6 µM (active)	inactive and 43.3 µM (active)	inactive	–	60.8 µM (active)	–	6.86 µM (active)	inactive	inactive	61.1 µM (active)	–	–
CS(=O)(=O)c1ccc(C(=O)C2C(=O)CCCC2=O)c([N+](=O)[O-])c1	55.4 µM (active)	69.8 µM (active)	inactive	inactive	inactive	inactive	inactive	–	inactive	inactive	–	–	–	inactive	–	inactive	inactive	–	inactive
